HP1b chromo inh: HTS for Inhibitors of HP1-beta Chromodomain Interactions with Methylated Histone Tails. AlphaScreen HP1-beta / biotin-H3K9me3 peptide binding. Potency, µM (highest dose often 114 µM), for inactives: at the top dose activity change, negative = inhibition, most hits filed as inhibitors. 390,000 compounds, 0.56% hits. AID 540317, 2011; further: nearly all actives have a fitted effect of over 70% in size
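Compound inhibition of the preformed complex between 50 nM HP1-beta and 50 nM biotinylated H3K9me3 peptide was read by AlphaScreen. Buffer was PBS pH 7.4 with 0.01% Tween-20. Incubations ran 30 min at room temperature, with 10 ug/mL donor/acceptor beads.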
Sfp PPTase inh: qHTS Assay for Inhibitors of Bacillus subtilis Sfp phosphopantetheinyl transferase (PPTase); Biochemical Sfp PPTase activity, qHTS; Potency, µM, for inactives: largest response in the series, negative = inhibition, most hits filed as inhibitors; AID 1490, 2009; 4'-phosphopantetheinyl transferase ffp (Bacillus subtilis), Q9F4F7; 310,000 compounds, 3.5% hits;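 further: the enzyme is Sfp with the accession as filed and its product quenches rhodamine fluorescence; 0% = enzyme reaction without inhibitor and -100% = no enzyme wells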
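Step 1, compound plus 15 nM Sfp-PPTase, 15 min, room temperature. Step 2, add rhodamine-CoA (5 uM) and BHQ-2-YbbR (12.5 uM). Step 3, read 525/598 nm fluorescence at 0 and 30 min.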
JMJD2A Tudor: qHTS Assay for Inhibitors of JMJD2A-Tudor Domain | AlphaScreen JMJD2A-Tudor / H3K4me3 peptide binding | 390,000 compounds, 4.4% hits | Lysine-specific demethylase 4A (Homo sapiens), O75164 | AID 504339, 2011 | Potency, µM (series often up to 114 µM), without a hit: top-dose activity change, negative = inhibition, most hits filed as inhibitors; further: on the % scale 0 is the no-effect control and ±100 the full control effect; nearly all actives have a fitted effect of over 50% in size
Target sequence (O75164 whole entry, looked up, the tested form may be a part): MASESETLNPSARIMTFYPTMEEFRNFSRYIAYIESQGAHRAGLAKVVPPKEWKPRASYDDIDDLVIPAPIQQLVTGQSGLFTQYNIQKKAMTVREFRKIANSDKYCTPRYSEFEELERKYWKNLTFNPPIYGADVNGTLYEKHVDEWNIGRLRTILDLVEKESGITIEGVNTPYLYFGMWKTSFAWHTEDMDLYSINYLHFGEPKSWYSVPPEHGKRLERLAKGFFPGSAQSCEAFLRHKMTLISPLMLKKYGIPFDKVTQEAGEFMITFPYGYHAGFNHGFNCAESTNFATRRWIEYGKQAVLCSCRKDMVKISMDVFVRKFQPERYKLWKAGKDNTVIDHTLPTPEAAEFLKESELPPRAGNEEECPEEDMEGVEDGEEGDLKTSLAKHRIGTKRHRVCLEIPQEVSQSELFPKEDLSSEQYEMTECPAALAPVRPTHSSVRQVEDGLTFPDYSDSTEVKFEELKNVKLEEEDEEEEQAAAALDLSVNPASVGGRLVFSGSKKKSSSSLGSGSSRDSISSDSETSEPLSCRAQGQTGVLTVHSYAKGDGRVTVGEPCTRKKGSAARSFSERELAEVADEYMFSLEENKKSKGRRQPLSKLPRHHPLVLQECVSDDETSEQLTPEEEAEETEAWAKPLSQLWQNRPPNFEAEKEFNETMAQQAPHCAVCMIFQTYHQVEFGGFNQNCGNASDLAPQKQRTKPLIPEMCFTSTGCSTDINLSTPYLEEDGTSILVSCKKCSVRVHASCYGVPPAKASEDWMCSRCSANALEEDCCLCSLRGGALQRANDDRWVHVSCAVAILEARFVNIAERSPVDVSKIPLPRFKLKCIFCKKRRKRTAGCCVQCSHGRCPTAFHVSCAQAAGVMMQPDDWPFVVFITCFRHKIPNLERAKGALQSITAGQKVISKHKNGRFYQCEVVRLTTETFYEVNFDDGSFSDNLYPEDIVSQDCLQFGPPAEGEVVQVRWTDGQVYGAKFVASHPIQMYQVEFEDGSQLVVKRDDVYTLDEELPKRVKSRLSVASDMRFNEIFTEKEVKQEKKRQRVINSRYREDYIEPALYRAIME
G9a inh: qHTS Assay for Inhibitors of Histone Lysine Methyltransferase G9a. Histone-lysine N-methyltransferase EHMT2 (Homo sapiens), Q96KQ7. G9a H3K9 monomethylation, AlphaScreen, 2 h. Potency, µM (titrated, usually from 102 µM), without a hit: at the highest dose activity, negative = inhibition, most hits filed as inhibitors. 350,000 compounds, 8.8% hits. AID 504332, 2011; further: on the % scale 0 is the no-effect control and ±100 the full control effect; nearly all actives have a fitted effect of over 75% in size
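Using a bead-based AlphaScreen, monomethylated H3K9 product from 2 h room-temperature reactions (G9a 20 nM, peptide 500 nM, SAM 20 uM) was detected with 0.5 ug/mL rabbit anti-H3K9me1 antibody.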
BAZ2B inh: qHTS Assay for Inhibitors of BAZ2B | 360,000 compounds, 4.4% hits | AlphaScreen BAZ2B-H3K14Ac peptide displacement | Bromodomain adjacent to zinc finger domain protein 2B (Homo sapiens), Q9UIF8 | Potency, µM (doses to about 114 µM), for inactives: at the highest dose activity change, negative = inhibition, usual class: inhibitors | AID 504333, 2011; further: on the % scale 0 is the no-effect control and ±100 the full control effect; nearly all actives have a fitted effect of over 60% in size
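Inhibition is scored as reduced AlphaScreen emission. The BAZ2B/b-H3(5-23)K14Ac complex (50 nM each) in PBS pH 7.4, 0.01% Tween-20 meets compound (up to 110 uM) for 30 min at RT before bead addition.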
Numbers without * were called inactive; ? = inconclusive; nt = no result shown; ! = a repeat was not active; [ ] = dose if it differs, or a comment. A selection: hits, their analogues and other compounds. The true share with any hit is near 12%. The call rests on the fitted dose curve; in most records, active means well fitted curve in the direction sought with a large enough effect; inconclusive means small, poorly fitted or top-dose-only effect, or another doubt; inactive means no such curve, though single readings can be large; an effect the other way counts as inactive or inconclusive. Potency means the concentration at half of the fitted maximal effect.

SMILES | HP1b chromo inh | Sfp PPTase inh | JMJD2A Tudor | G9a inh | BAZ2B inh
Cc1cccc(NCc2ccccc2)c1 | 22.8% | 3.1% | -3.7%[11.4 µM] | 6.2% | -10.9%
CC(=O)Nc1ccc(NC(=O)C(C)OC(=O)c2ccc(-n3cnnn3)cc2)cc1 (centres undefined) | 26.7% | nt | -24.8% | 16.0%[2.33 µM] | 7.2%
CC(C)C1Nc2ccc(C(=O)O)cc2C2C=CCC21 (centres undefined) | ? | 28.2µM* | 31.6µM* | 10µM* | 79.4µM*
COc1ccc(-c2cc(CNC(=O)CN(C)Cc3ccccc3)on2)cc1 | 35.9% | 16.9% | -4.7% | 2.8%[59 µM] | -4.5%
COCc1cc(C)nc(OCC(=O)N/N=C/c2ccc(-c3cccc([N+](=O)[O-])c3)o2)c1C#N | nt | -9.9% | nt | 50.1µM* | -35.6%
N#Cc1c(NC(=O)CCCC(=O)O)sc2c1CCCCC2 | 9.8% | 56.2µM* | 0.0% | 29.2%[59 µM] | 23.2%
Fc1ccc(NC(=S)Nc2cccnc2)c(F)c1F | 15.4% | -15.7% | 2.6% | ? | -4.0%
Cc1ccc(C(=O)Nc2ccccc2C(=O)O)cc1NC(=O)COc1c(C)cccc1C | 31.5% | -1.8% | -7.5% | 24.5%[12.7 µM] | 79.4µM*
Cc1ccc(C(=O)NCc2ccco2)cc1S(=O)(=O)N1CCCC1 | -8.0% | -22.3% | -25.0% | nt | -23.5%
CC(=O)c1ccc(NC(=O)Cn2cnc(S(=O)(=O)N3CCOCC3)c2)cc1 | 50.7% | 9.6% | -10.5% | -3.3% | -5.9%
O=C(CCN1C(=O)/C(=C/c2ccccc2F)SC1=S)Nc1cccnc1 | -5.9% | 1.1% | ? | nt | 1.12µM*
COc1ccc(-c2cc(=O)oc3cc(OCC(=O)Nc4ccccn4)ccc23)cc1 | 18.6% | 6.5% | 17.8µM* | 18.1% | -26.8%
S=c1nc(-c2ccc(Cl)cc2)[nH][nH]1 | ? | 44.7µM* | ? | 0.562µM* | -26.5%
CCc1ccc(C(=O)CSc2nc3ccccc3c(=O)[nH]2)cc1 | 9.7% | 4.0% | -6.2% | -61.4% | 10.0%
O=C(O)C(O)Cc1c[nH]c2ccccc12 (centres undefined) | 12.1% | -3.1% | -20.4% | -13.2% | -4.9%
Cc1ccc(C)c(OCCN2CCOCC2)c1 | 37.0% | 6.7% | 10.0% | ? | -16.0%
COc1ccc(N=Nc2c(N)nn(C)c2N)cc1 | 79.4µM* | nt | ? | nt | nt
CCOC(=O)c1[nH]c(C)c(/C(O)=C2\C(=O)C(=O)N(CCN(C)C)C2c2ccco2)c1C (centres undefined) | 23.1% | 0.2% | ? | -40.9%[12.7 µM] | -36.3%
COc1ccc(CNC(=O)[C@H](Cc2ccccc2)NC(=O)C2CCNCC2)cc1 | 35.9% | -6.0% | -6.2% | 50.1µM* | -4.1%
CCC(c1nnnn1CCc1ccccc1)N(Cc1ccco1)Cc1cc2cccc(C)c2[nH]c1=O (centres undefined) | 6.8% | 0.9% | -21.7% | -0.2%[12.7 µM] | ?
CNC(=O)c1c(NC(=O)CCS(=O)(=O)c2ccccc2)sc2c1CCN(C(=O)OC)C2 | 17.9% | nt | -10.3% | 50.1µM* | 0.5%
COCC(=O)Nc1ccc(S(=O)(=O)Nc2ncccn2)cc1 | nt | 17.1% | nt | 30.6% | -2.7%
Oc1c(N=Nc2ccccc2)sc2ccccc12 | -24.3% | 1.2% | ? | nt | 2µM*
COC(=O)C1CCN(S(=O)(=O)c2ccc(Br)s2)CC1 | 33.6% | nt | -11.8% | 4.5%[2.33 µM] | 9.4%
Cc1ccccc1OCCNc1cc(N2CCNCC2)ccc1[N+](=O)[O-] | nt | -1.6% | nt | 31.6µM* | ?
SMILES | HP1b chromo inh | Sfp PPTase inh | JMJD2A Tudor | G9a inh | BAZ2B inh
Clc1cccc(-c2nnc3sc(-c4ccc5c(c4)OCO5)nn23)c1 | nt | 31.6µM* | nt | 10µM* | -3.7%
COc1cc(/C=N/Nc2cccc3cccnc23)cc(OC)c1O | ? | 50.1µM* | ? | 10µM* | 28.2µM*
CN(C)c1ccc(-c2nn3c(-c4ccc(Cl)cc4Cl)nnc3s2)cc1 | nt | 0.8% | nt | 14.1µM* | 1.4%
Clc1ccc(CSc2nncn2-c2ccc3c(c2)OCCO3)cc1 | 27.3% | 7.3% | -1.1% | 4.4% | -14.4%
COc1cccc(C(=O)Nc2nc3ccc(S(=O)(=O)N4CCCC4)cc3s2)c1 | 28.0%[57 µM] | nt | -5.5% | -38.6%[59 µM] | 0.9%
COC(=O)CCc1ccc(O)cc1 | 7.3% | 27.1% | -16.3% | -1.0%[12.7 µM] | -4.3%
CN(C(=O)c1cccc(NC(=O)Cc2cccc(NC(=O)C3CCN(C(=O)C4CCC4)CC3)c2)c1)C1CCC1 | 0.6% | nt | -21.9% | nt | nt
CCn1cc(C(=O)OCC(=O)c2cc(C)n(-c3ccccc3F)c2C)c(=O)c2ccc(C)nc21 | ? | -11.2% | 39.8µM* | -21.3%[59 µM] | ?
O=[N+]([O-])c1ccccc1Sc1nccn1Cc1ccccc1 | 0.1% | 11.2% | ? | 50.1µM* | ?
COc1cc(OC)c(NS(=O)(=O)c2ccc3c(c2)NC(=O)CCS3)cc1Cl | 25.2% | nt | -11.7% | -32.7%[59 µM] | 1.1%[57.1 µM]
CCN(CCO)c1nc(SC)nc2c1sc1nc(-c3ccco3)c3c(c12)CCC3 | 5.7% | ? | -9.7% | ? | 50.1µM*
NC1(C(=O)O)C[C@H](C(=O)O)[C@H](C(=O)O)C1 (some centres undefined) | nt | 50.1µM*! | nt | 25.9%[59 µM] | nt
CCOCCCn1c(SCC(=O)NCc2ccco2)nc2c(sc3ccccc32)c1=O | 16.9% | 22.4µM* | 2.1% | -25.5% | -0.2%
Cc1cc2ncc(C(=O)Nc3ccsc3C(=O)O)c(C)n2n1 | 16.7% | -1.6% | -18.2% | -23.9% | -7.9%
Cc1noc2ncnc(N3CCCC(C(=O)Nc4cccc(C(F)(F)F)c4)C3)c12 (centres undefined) | 6.9% | nt | -16.2% | -3.6%[59 µM] | 5.5%[57.1 µM]
C=CCOc1cc(OC)c(OC)c(OC)c1 | 25.0% | -0.1% | -19.0% | -2.8% | -8.2%
O=C1CCCC(O)=C1N=Nc1cccc(S(=O)(=O)N2CCOCC2)c1 | -19.6% | -17.0% | ? | -0.9%[12.7 µM] | -14.2%
O=C(Nc1ccc(S(=O)(=O)N2CCOCC2)cc1)c1cccc([N+](=O)[O-])c1 | 21.7% | 12.7% | -7.0% | -2.0%[59 µM] | -37.1%
COC(=O)CSc1nc2nc(C)c(Br)cc2[nH]1 | 20.6% | -16.2% | -31.5% | 7.94µM* | 1.9%
CCOc1ccc(NC(=O)CC2C(=O)OCCN2CC)cc1 (centres undefined) | 0.5% | nt | -14.6% | 2.24µM* | ?
COc1ccc(Cl)cc1NC(=O)CSc1nc(-c2ccccc2)cc(=O)[nH]1 | 21.1% | 7.7% | -18.0% | -3.9% | -1.5%
COc1cccc(C2CC(c3ccc(Br)cc3)=NN2C(=O)c2ccncc2)c1OC (centres undefined) | -3.3% | -15.9% | ? | 35.6%[59 µM] | 31.6µM*
O=c1[nH]cnc2ncc(-c3ccc(O)cc3)nc12 | 22.5% | nt | 79.4µM* | nt | nt
CN1CCN(CCC(=O)Nc2ccc(F)c(F)c2)CC1 | 21.3% | 10.7% | -14.0% | 9.9% | ?
CC(C(=O)OCC(=O)c1ccc([N+](=O)[O-])cc1)N1C(=O)C2C3C=CC(C3)C2C1=O (centres undefined) | -0.9% | 9.9% | -8.7% | ? | 2.3%

Assay outcomes: PubChem, National Center for Advancing Translational Sciences (NCATS)
